Only a selection was taken, and hits are over-represented in it overall.
Pf Dd2 growth – blocks in vitro growth of P. falciparum Dd2; actives 4.3% (n = 120,000); Potency, µM (doses to about 28.9 µM), actives largely listed as inhibitors; P. falciparum Dd2 growth, SYBR Green, 72 h; AID 1347417; active = well fitted inhibition curve with a large enough effect; note: nearly all actives have a fitted effect of over 65% in size
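Infected erythrocytes (Dd2, 0.3% parasitemia, 2.5% hematocrit final) are added to compound in RPMI-1640/Albumax II medium, grown 72 h at 37C in low oxygen, then lysed with saponin/Triton-X containing SYBR Green and read by fluorescence.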
Of the large screens only hits and unclear results are named; the others gave an inactive call.

COc1ccc(-c2cnnn2-c2ccc(NC(=O)c3ccccc3OC)cc2)cc1	none
CNC(=O)c1c(NC(=O)/C=C/c2ccccc2)sc2c1CCC2	none
CN1Cc2ccc(NCc3ccccc3)nc2C(C)(C(=O)NCc2cccnc2)C1 (configuration not stated)	none
Cc1nc(CCNC(=O)[C@H]2CCC[C@H](O)C2)nc2c1CCC2	none
Cc1cccc(Cn2cc(S(=O)(=O)c3cccc(C)c3)c(=O)c3cc(F)c(N4CCOCC4)cc32)c1	none
CCC(CC)C(=O)N1CCC2(CC1)C(=O)N(C)c1ccccc12	none
CCN(CC)C(=O)c1sc2c(c1C)c(=O)n(-c1ccc(C)c(C)c1)c(=O)n2Cc1cccc(Cl)c1	none
CC(C)(C)OC(=O)N1CCC(c2c(C(=O)N3CCN(Cc4ccccc4)CC3)cnn2-c2cccc(Cl)c2)CC1	Pf Dd2 growth 3.2µM
CC(=O)Nc1ccc(NC(=O)c2cc3sc(C)c(CN4CCCCC4)c3[nH]2)cc1	Pf Dd2 growth 2.2µM
COCCNc1nc2cc(-c3nc(-c4cccnn4)no3)ccc2n1C	Pf Dd2 growth 6.3µM
O=C(O)CCC(=O)N1Cc2[nH]cnc2C[C@H]1C(=O)NC1CCCCC1	none
Cc1cccc(OCC(=O)N2CCC3(CC2)N(C)C(=O)CS3(=O)=O)c1	none
O=C(NCc1ccccn1)c1ccc2c(c1)n(Cc1cccc(F)c1)c(=O)c1ccnn12	Pf Dd2 growth 5.01µM
CC1CCC(NC(=O)c2ccc3c(c2)N(Cc2ccccc2F)C(=O)c2ccccc2S3=O)CC1 (configuration not stated)	Pf Dd2 growth 10µM
O=C(c1ccc2ccccc2n1)N1CCC2(CC1)CC(Cc1cccc(F)c1)CCO2 (configuration not stated)	none
O=C(CCC1CCCC1)N1CCC(c2nc(C3CCOCC3)no2)C1 (configuration not stated)	none
Cn1nc(C(=O)N2CC[C@H](CO)[C@H](NC(=O)C3CC3)C2)c2ccccc21	none
Cc1ccc(-c2cc(O)c3c(c2)CNCCO3)cc1	none
CC(C)NC(=O)C[C@@H]1c2nc(NC(=O)N3CCOCC3)sc2C[C@@H]2[C@](C)(CO)[C@H](O)CC[C@]21C	none
O=C1c2[nH]nc(-c3ccccc3O)c2C(c2ccccc2F)N1Cc1cccnc1 (configuration not stated)	none
CCOC(=O)c1cnc2c(C)c(Cl)ccc2c1Nc1ccc(C)cc1C	none
CCc1ccc(C2=C(C)C(N3CCC(C(=O)NCc4ccccc4)CC3)=NS2(=O)=O)cc1	none
COc1cccc(CN2CCc3nn(Cc4ccccc4)c(=O)n3CC2)n1	none
Cc1cccc(S(=O)(=O)c2cn(C)c3cc(N4CCC(C)CC4)c(F)cc3c2=O)c1	none
Cc1ccc(N2CCC(NS(=O)(=O)C3CC3)C2=O)cc1C (configuration not stated)	none
CC(C)c1nc2c(c(-c3ccc(O)cc3)n1)CN(C(=O)C1CC1)CC2	none
COc1ccc(-c2noc([C@@H](C)NS(=O)(=O)c3ccccc3)c2C(=O)O)cc1	none
CO[C@@]1(C)C[C@@H](O)C12CCN(C(=O)CSc1ccccc1C)CC2	none
O=C(O)c1ccc(CN2Cc3[nH]cnc3C[C@H]2c2nc(-c3ccc(F)cc3)no2)cc1	none
Cc1ccc(-c2cccc(C=O)c2)c(C)c1	none
Cc1ccc(CCNC(=O)c2ccc3c(c2)N(Cc2cccc(F)c2)C(=O)c2ccccc2S3)cc1	none
CCn1cc(S(=O)(=O)c2cc(C)cc(C)c2)c(=O)c2cc(F)c(N3CCOCC3)cc21	none
c1ccc2oc(-c3ccnc4nc(C5CCC5)nn34)cc2c1	none
O=C(Cc1ccc(OC(F)(F)F)cc1)N1CCC([C@@H]2CNC[C@H]2CO)CC1	none
COc1ccc(-c2nc3cc(C)ccc3cc2CN2CCC[C@H]2C(N)=O)cc1OC	none
Fc1cccc(-c2cc3c(cn2)CN(Cc2ccncc2)CCN3)c1	none
COc1ccc(OCc2nc3ccccc3n2Cc2ccc(C(C)(C)C)cc2)cc1	Pf Dd2 growth 11.2µM
O=C1CCN(S(=O)(=O)c2ccccc2)CCCC(C(=O)NCCc2ccccc2)CCN1 (configuration not stated)	none
CCCNC(=O)c1c(NC(=O)c2ccccc2)sc2c1CCC(C(C)(C)C)C2 (configuration not stated)	Pf Dd2 growth 11.2µM
CC(C)Cn1c(CN2CCSCC2)cnc1S(=O)(=O)Cc1ccccc1	none
O=C(C1CCCO1)N1CCCC(c2ccccc2)(c2ccccc2)C1 (configuration not stated)	none
CN(Cc1ccccc1)C(=O)C[C@@H]1c2nc(NC(=O)CC(C)(C)C)sc2C[C@@H]2[C@](C)(CO)[C@H](O)CC[C@]21C	none
CS(=O)(=O)N1CCC(C2CCN(C3CCOCC3)C2)CC1 (configuration not stated)	none
NC(=O)CNC(=O)C1=C[C@@H](NC(=O)c2ccc(F)c(Cl)c2)[C@@H](O)[C@H](O)C1	none
